According to PubChem BioAssay AID602257 (NMMLSC, 2012):
Measured potencies and affinities stand elsewhere. The source made the active and inactive calls. No rule for the calls is given here.

Test: yeast V-ATPase proton pumping modulator potency, dose response, S. cerevisiae, pHLuorin, powder set 1 (AID 602257)
Conditions: vacuolar pH, pHLuorin fluorescence; series mostly up to 100 µM

outcome, inactive:
O=C(c1ccno1)N1CCN(c2nc3ccc(F)cc3s2)CC1
Cc1cc(C(=O)N2CCN(c3nc4ccc(F)cc4s3)CC2)no1
CC(C)(C)C(=O)N1CCN(c2nc3ccc(F)cc3s2)CC1
Cc1cc(C(=O)N2CCN(c3nc4ccc(F)cc4s3)CC2)nn1C
CS(=O)(=O)c1cccc2sc(N3CCN(C(=O)c4ccc([N+](=O)[O-])o4)CC3)nc12
O=C(C1CC1)N1CCN(c2nc3ccc(F)cc3s2)CC1
O=C(c1ccc(Cl)s1)N1CCN(c2nc3ccc(F)cc3s2)CC1
CS(=O)(=O)c1ccc2nc(N3CCN(C(=O)c4ccc([N+](=O)[O-])o4)CC3)sc2c1
O=C(C1CCCCC1)N1CCN(c2nc3ccc(F)cc3s2)CC1
Cc1cc(C(=O)N2CCN(c3nc4ccc(F)cc4s3)CC2)n(C)n1
O=C(c1ccc(Br)s1)N1CCN(c2nc3ccc(F)cc3s2)CC1
O=C(c1cccs1)N1CCN(c2nc3ccc(F)cc3s2)CC1
O=C(c1cnccn1)N1CCN(c2nc3ccc(F)cc3s2)CC1
Cc1cc(C(=O)N2CCN(c3nc4ccc(F)cc4s3)CC2)on1
COc1ccc2nc(N3CCN(C(=O)c4ccc([N+](=O)[O-])o4)CC3)sc2c1
O=C(c1ccc([N+](=O)[O-])o1)N1CCN(c2nc3ccc(F)cc3s2)CC1
O=C(c1ccc([N+](=O)[O-])o1)N1CCN(c2nccs2)CC1
O=C(c1ccc([N+](=O)[O-])o1)N1CCN(c2ccccn2)CC1
O=C(c1ccco1)N1CCN(c2nc3ccc(F)cc3s2)CC1
O=C(c1nc2ccccc2s1)N1CCN(c2nc3ccc(F)cc3s2)CC1
